Records with an inconclusive call do not appear. A call without a number means that no potency is given here. The source made the active and inactive calls. Unless noted, calls come from the whole dose curve; as a rule, active = well fitted inhibition curve with a large enough effect; inconclusive = small, poorly fitted or top-dose-only effect; inactive = flat fitted curve, though single readings scatter.
tested on: not listed separately; assay: Confirmatory qHTS for VERO E6 Cytotoxicity Assay: Counterscreen for SARS-CoV-2 CPE Assay (AID 1508605; calls by dose curve; note: nearly all actives have a fitted effect of over 60% in size; note: potency is the fitted concentration of half-maximal effect); details: cell viability luminescence; series mostly up to 20 µM

SMILES	Potency
CN(C)c1ccc(C2Nc3ccc4ccccc4c3C3=C2C(=O)CC(C)(C)C3)cc1Br (configuration not stated)	inactive
COc1c(C)cnc(Cn2cnc3c(Cl)nc(N)nc32)c1C	inactive
Nc1ccc(C(=O)c2cc3c(ccc4ccccc43)[nH]2)cc1	14.1 µM (active)
COc1cccc2c1CCCC2CCCN1CCN(C2CCCCC2)CC1 (configuration not stated)	inactive
CCN(CC)CCCCNc1nc2cc(Cl)c(Cl)cc2nc1-c1ccc(-c2cccs2)s1	10 µM (active)
O=C(c1ccc(Nc2nccc(-c3cc4ccccc4s3)n2)cc1)N1CCC(N2CCCC2)CC1	10 µM (active)
CCCCCCCc1ccc(CCc2cccc(O)c2C(=O)O)cc1	inactive

tested on: not listed separately; assay: Confirmatory qHTS for activators (rescue) of SARS-CoV-2 Cytopathic Effect (CPE) (AID 1508606; calls by dose curve; note: nearly all actives have a fitted effect of over 70% in size; note: potency is the fitted concentration of half-maximal effect); details: Vero E6 SARS-CoV-2 CPE rescue, viability luminescence; series mostly up to 20 µM

SMILES	Potency
CN(C)c1ccc(C2Nc3ccc4ccccc4c3C3=C2C(=O)CC(C)(C)C3)cc1Br (configuration not stated)	inactive
S=C(NCc1ccc2c(c1)OCO2)N1CCN(c2ncnc3c2oc2ccccc23)CC1	3.55 µM (active)
COc1cccc2c1CCCC2CCCN1CCN(C2CCCCC2)CC1 (configuration not stated)	11.2 µM (active)
O=C(c1ccc(Nc2nccc(-c3cc4ccccc4s3)n2)cc1)N1CCC(N2CCCC2)CC1	3.55 µM (active)

target: Calcium and integrin-binding protein 1 (Homo sapiens) (UniProt Q99828); assay: Primary qHTS for Identification of Calcium Integrin Binding Protein 1 (CIB1) Competitor (AID 1508620); details: CIB1-GST / FITC-alphaIIb peptide fluorescence polarization; series mostly up to 57.7 µM;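 note: GST tagged CIB1 binding a fluorescein labelled alphaIIb integrin peptide tracer; top concentration of the series differs between compounds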
How it was run: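 Fluorescence polarization competition: GST-tagged CIB1 (1 uM final) preincubated with compound 15 min at room temperature, then FITC-labelled alphaIIb peptide (100 nM final) added. After 15 min at room temperature, polarization read at Ex 480/Em 540.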

Chain of Calcium and integrin-binding protein 1 (Homo sapiens) (Q99828 whole entry, looked up): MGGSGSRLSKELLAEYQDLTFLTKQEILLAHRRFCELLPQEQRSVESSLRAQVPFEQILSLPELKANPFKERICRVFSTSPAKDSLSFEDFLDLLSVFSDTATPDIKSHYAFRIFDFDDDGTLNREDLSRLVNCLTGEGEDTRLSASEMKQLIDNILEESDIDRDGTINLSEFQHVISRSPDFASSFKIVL

SMILES	outcome
Nc1ccc(Cl)cc1N	inactive
CCOC(=O)c1c(C(C#N)=CN)c2ccc(Cl)c(Cl)c2n1C	inactive
Cc1c(N)nc([C@H](CC(N)=O)NC[C@@H](N)C(N)=O)nc1C(=O)N[C@H](C(=O)N[C@@H](C)[C@H](O)[C@@H](C)C(=O)N[C@@H](C(=O)NCCc1nc(-c2nc(C(=O)NCCC[S+](C)C)cs2)cs1)[C@@H](C)O)C(O[C@H]1O[C@H](CO)[C@H](O)[C@@H](O)[C@@H]1O[C@H]1O[C@H](CO)[C@@H](O)[C@H](OC(N)=O)[C@H]1O)c1cnc[nH]1 (some centres not stated)	inactive
CC(O)=C(C#N)C(=O)Nc1cc(Br)ccc1Br	inactive
N=c1c2c(-c3ccccc3)c(-c3ccccc3)n(Cc3ccccc3)c2ncn1C1CCC(O)CC1 (configuration not stated)	inactive
C[C@@H]1[C@H](O)[C@@H](C)C=CC=CCCC=CC=CC=CC=C[C@H](O[C@H]2O[C@@H](C)[C@H](O)[C@@H](N)[C@@H]2O)CC2O[C@](O)(C[C@@H](O)[C@H](O)CC[C@@H](O)C[C@@H](O)C[C@@H](O)CC(=O)O[C@H]1C)C[C@H](O)[C@H]2C(=O)O	inactive
CCCN(CCC)c1c([N+](=O)[O-])cc(S(N)(=O)=O)cc1[N+](=O)[O-]	inactive
C[C@H]([C@H](O)CCC(C)(C)O)[C@H]1CC[C@@]2(O)C3=CC(=O)[C@@H]4C[C@@H](O)[C@@H](O)C[C@]4(C)[C@@H]3CC[C@]12C	inactive
C[C@]12CC[C@H](O)CC1=CC[C@H]1[C@H]3CCC(=O)[C@@]3(C)CC[C@@H]12	inactive
C=C1C[C@H]2[C@H]3CCC(=O)[C@@]3(C)CC[C@@H]2[C@@]2(C)C=CC(=O)C=C12	inactive
CC(=CCCC1=CCC(C2=CC(=O)OC2O)OC1O)CCC1=C(C)CCCC1(C)C (configuration not stated)	inactive
COC[C@H]1OC(=O)c2coc3c2[C@@]1(C)C1=C(C3=O)[C@@H]2CC[C@H](O)[C@@]2(C)C[C@@H]1OC(C)=O	inactive
COc1ccc(C(=O)c2c(C)n(CCN3CCOCC3)c3cc(I)ccc23)cc1	inactive
CCOP(=O)(OCC)C(C)NC(=O)N(CCCl)N=O (configuration not stated)	inactive
CC[C@H]1C=CC=CC[C@@H](C)[C@H](O)[C@@](C)(O)C(=O)[C@@H](C)[C@H](O)[C@@H](C)C(=O)[C@@H](C)[C@H](O)[C@@H](C)C=CC(=O)O[C@@H]2[C@@H](C)[C@H](CC1)O[C@]1(CC[C@H](C)[C@H](C[C@@H](C)O)O1)[C@H]2C	inactive
C#C[C@]1(O)C=C[C@@H]2[C@@H]3CCC4=CC(=O)CC[C@@H]4[C@H]3CC[C@@]21CC	inactive
